Test results from PubChem BioAssay (Tox21).
Several values for one entry are separate records, joined by “and”; a condition that tells them apart may be missing. Equal entries are not always repeated. Inconclusive results are not listed. More than one record can exist for a structure, and the calls need not agree. Activity calls are given as the source filed them. Unless noted, calls follow the shape of the dose curve; as a rule, active = well fitted curve in the direction sought with a large enough effect in the repeat runs; inconclusive = weak or mixed curves; inactive = no such curve, though single readings can be large; an effect the other way counts as inactive or inconclusive.

Columns and labels:
[1] = qHTS assay to identify small molecule antagonists of the peroxisome proliferator-activated receptor delta (PPARd) signaling pathway - cell viability counter screen (AID 743213); also: nearly all actives have a fitted effect of over 50% in size
How it was run: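 Agonist-stimulated (L165041, 300 nM final) HEK293H PPARd UAS-bla cells are exposed to compounds for 17 h at 37 C, and ATP-based luminescence (CellTiter-Glo) from the same wells reports cytotoxicity.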

[2] = qHTS assay to identify small molecule agonists of the farnesoid-X-receptor (FXR) signaling pathway - cell viability counter screen (AID 743218); also: nearly all actives have a fitted effect of over 45% in size
How it was run: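 After 16 h at 37 C with test compounds, FXR-bla HEK 293T cells were given LiveBLAzer B/G substrate for 2 h at RT and then CellTiter-Glo; luminescence was taken after 30 min.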

[3] = qHTS assay to identify small molecule antagonists of the farnesoid-X-receptor (FXR) signaling pathway - cell viability counter screen (AID 743221; active = well fitted cell-killing curve with a large enough effect in the repeat runs, not every such curve was filed as active; also: nearly all actives have a fitted effect of over 50% in size)
How it was run: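 Compound effects on cell number were measured as CellTiter-Glo luminescence in HEK 293T cells expressing FXR-UAS-bla, after 16 h at 37 C with 50 uM CDCA (final).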

[4] = qHTS assay to identify small molecule agonists of the vitamin D receptor (VDR) signaling pathway - cell viability counter screen (AID 743224); also: nearly all actives have a fitted effect of over 50% in size; also: potency is read from the fitted curve at half-maximal effect
How it was run: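 Here cell health was gauged by luminescent ATP detection (CellTiter-Glo, 30 min RT) in VDR-bla cells that had been incubated with test compounds for 16 h at 37C and 5% CO2.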

[5] = qHTS assay to identify small molecule antagonists of the vitamin D receptor (VDR) signaling pathway - cell viability counter screen (AID 743225); also: nearly all actives have a fitted effect of over 50% in size; also: potency is read from the fitted curve at half-maximal effect
How it was run: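 In this counter screen, VDR-bla HEK 293T cells receive test compound plus 3 nM final calcitriol for 16 h at 37C. Room-temperature steps of 2 h with the beta-lactamase substrate, then 30 min with CellTiter-Glo, precede the luminescence read.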

[6] = qHTS assay to identify small molecule agonists of the NFkB signaling pathway (AID 1159509; active = well fitted curve in the direction sought with a large enough effect in the signal ratio in the repeat runs, not every such curve was filed as active; the % refers to the signal ratio; also: series mostly up to about 61 µM)
How it was run: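 ME-180 NFkB-bla, 2,000 cells/well, overnight plating; cpd pinned in DMSO, 5 h 37 C; B/G FRET substrate 1.5 h RT; ex 405, em 460/530 nm.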

[7] = qHTS assay to identify small molecule agonists of the endoplasmic reticulum stress response signaling pathway (AID 1159516; active = well fitted activation curve with a large enough effect in the signal ratio in the repeat runs, not every such curve was filed as active; the % refers to the signal ratio)
How it was run: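 Reporter HeLa cells (ESRE-beta-lactamase) underwent 5 hr compound incubation at 37 C and 5% CO2 in quantitative HTS format. Detection followed 2 hr of FRET substrate loading at room temperature.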

[8] = qHTS assay to identify small molecule agonists of the endoplasmic reticulum stress response signaling pathway - cell viability counter screen (AID 1159517; calls by dose curve)
How it was run: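 CellTiter-Glo was added to wells already read for beta-lactamase FRET, and luminescence was recorded 30 min later. Cells: ESRE-bla HeLa, 1,500 per well, compound exposure 5 hr at 37 C.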

[9] = qHTS assay to identify small molecule antagonists of the retinoid-related orphan receptor gamma (ROR-gamma) signaling pathway - cell viability counter screen (AID 1159520); also: nearly all actives have a fitted effect of over 50% in size; also: potency is read from the fitted curve at half-maximal effect
How it was run: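 Tet-on ROR gamma CHO cells (1,000/well) were plated 4 hr, given compounds in DMSO for 2 hr at 37 C, then induced with 1 uM final doxycycline for 16 hr. Viability was read as ATP by CellTiter-Glo luminescence after 30 min.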

[10] = molecular target: Nuclear receptor ROR-gamma (Homo sapiens) (UniProt P51449); assay: qHTS assay to identify small molecule antagonists of the retinoid-related orphan receptor gamma (ROR-gamma) signaling pathway (AID 1159521; also: nearly all actives have a fitted effect of over 50% in size; also: potency is read from the fitted curve at half-maximal effect)
How it was run: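 Screening format: cell-based luciferase reporter in CHO cells with doxycycline-inducible RORγ. Compound pre-exposure lasts 2 h, doxycycline is 1 uM final, induction runs 16 h at 37 C, and ONE-Glo luminescence is read.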

[11] = qHTS assay to identify small molecule agonists of the AP-1 signaling pathway - cell viability counter screen (AID 1159525; calls by dose curve; also: nearly all actives have a fitted effect of over 55% in size)
How it was run: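 ME-180 AP-1-bla, 2500 cells/well, Opti-MEM + 0.5% dialyzed FBS; overnight 37 °C; cpd 15-pt titration, 5 h 37 °C; CellTiter-Glo 30 min RT; luminescence read; normalised to TOAB and DMSO controls.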

[12] = qHTS assay to identify small molecule agonists of the AP-1 signaling pathway (AID 1159526; calls by dose curve)
[13] = molecular target: Peroxisome proliferator-activated receptor delta (Homo sapiens) (UniProt Q03181); assay: qHTS assay to identify small molecule agonists of the peroxisome proliferator-activated receptor delta (PPARd) signaling pathway (AID 743212; calls by dose curve)
How it was run: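 A PPARd-bla HEK293H line with beta-lactamase under an Upstream Activator Sequence is treated with compounds at 37 C. Substrate loading for 2 h at room temperature precedes the fluorescence measurement.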

[14] = molecular target: Peroxisome proliferator-activated receptor delta (Homo sapiens) (UniProt Q03181); assay: qHTS assay to identify small molecule antagonists of the peroxisome proliferator-activated receptor delta (PPARd) signaling pathway (AID 743215; active = well fitted inhibition curve with a large enough effect in the signal ratio in the repeat runs, not every such curve was filed as active; the % refers to the signal ratio; also: series mostly up to about 62 µM)
How it was run: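 With L165041 present at 300 nM final, compounds were incubated 17 h at 37 C on PPARd UAS-bla HEK293H cells. A FRET-based beta-lactamase substrate was then applied for 2 h at room temperature and fluorescence intensity recorded.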

[15] = molecular target: Bile acid receptor (Homo sapiens) (UniProt Q96RI1); assay: qHTS assay to identify small molecule antagonists of the farnesoid-X-receptor (FXR) signaling pathway (AID 743217; active = well fitted inhibition curve with a large enough effect in the signal ratio in the repeat runs, not every such curve was filed as active; the % refers to the signal ratio)
How it was run: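 In this cell-based antagonist screen, inhibition of CDCA-driven (50 uM final) UAS-beta-lactamase expression in HEK 293T cells was measured by FRET fluorescence following 16 h compound exposure at 37 °C.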

[16] = molecular target: Bile acid receptor (Homo sapiens) (UniProt Q96RI1); assay: qHTS assay to identify small molecule agonists of the farnesoid-X-receptor (FXR) signaling pathway (AID 743220; active = well fitted activation curve with a large enough effect in the signal ratio in the repeat runs, not every such curve was filed as active; the % refers to the signal ratio)
How it was run: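 Beta-lactamase reporter under UAS control in GeneBLAzer FXR HEK 293T cells (5000/well) measured with LiveBLAzer FRET substrate after 2 h at room temperature. Compound exposure lasted 16 h at 37C.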

[17] = qHTS assay to identify small molecule agonists of the peroxisome proliferator-activated receptor delta (PPARd) signaling pathway - cell viability counter screen (AID 743211); also: nearly all actives have a fitted effect of over 55% in size; also: potency is read from the fitted curve at half-maximal effect
How it was run: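 Following 5 h plating at 37 C and 5% CO2, PPARd UAS-bla HEK293H cells took up test compounds for 17 h. Viability was quantified by luminescence 30 min after CellTiter-Glo addition at room temperature.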

[18] = molecular target: Vitamin D3 receptor (Homo sapiens) (UniProt P11473); assay: qHTS assay to identify small molecule agonists of the vitamin D receptor (VDR) signaling pathway (AID 743222; calls by dose curve)
How it was run: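 VDR-bla cells were seeded, left 4 h, treated with compounds in DMSO for 16 h, incubated 2 h at RT with B/G FRET substrate, and read for fluorescence.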

[19] = molecular target: Vitamin D3 receptor (Homo sapiens) (UniProt P11473); assay: qHTS assay to identify small molecule antagonists of the vitamin D receptor (VDR) signaling pathway (AID 743223; active = well fitted inhibition curve with a large enough effect in the signal ratio in the repeat runs, not every such curve was filed as active; the % refers to the signal ratio)
How it was run: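 Beta-lactamase activity in VDR-bla cells is measured by FRET substrate fluorescence (2 h, room temperature) after cells spend 16 h at 37C with test compound and 3 nM final 1alpha,25-dihydroxyvitamin D3.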

Measured: Potency

Vitamin D3 receptor (Homo sapiens), sequence (P11473 whole entry, looked up): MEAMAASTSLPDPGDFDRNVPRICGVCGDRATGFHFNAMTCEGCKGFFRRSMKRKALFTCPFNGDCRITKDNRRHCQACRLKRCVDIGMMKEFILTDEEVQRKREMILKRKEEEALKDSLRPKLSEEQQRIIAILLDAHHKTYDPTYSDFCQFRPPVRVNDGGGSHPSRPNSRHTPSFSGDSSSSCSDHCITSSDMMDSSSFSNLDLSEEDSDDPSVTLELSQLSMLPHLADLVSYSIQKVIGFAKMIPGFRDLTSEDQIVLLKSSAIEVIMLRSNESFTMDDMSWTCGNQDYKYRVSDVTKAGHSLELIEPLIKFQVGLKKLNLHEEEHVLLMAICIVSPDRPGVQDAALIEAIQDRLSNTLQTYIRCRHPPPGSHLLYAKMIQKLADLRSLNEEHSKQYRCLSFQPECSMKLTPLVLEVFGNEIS
Peroxisome proliferator-activated receptor delta (Homo sapiens), sequence (Q03181 whole entry, looked up): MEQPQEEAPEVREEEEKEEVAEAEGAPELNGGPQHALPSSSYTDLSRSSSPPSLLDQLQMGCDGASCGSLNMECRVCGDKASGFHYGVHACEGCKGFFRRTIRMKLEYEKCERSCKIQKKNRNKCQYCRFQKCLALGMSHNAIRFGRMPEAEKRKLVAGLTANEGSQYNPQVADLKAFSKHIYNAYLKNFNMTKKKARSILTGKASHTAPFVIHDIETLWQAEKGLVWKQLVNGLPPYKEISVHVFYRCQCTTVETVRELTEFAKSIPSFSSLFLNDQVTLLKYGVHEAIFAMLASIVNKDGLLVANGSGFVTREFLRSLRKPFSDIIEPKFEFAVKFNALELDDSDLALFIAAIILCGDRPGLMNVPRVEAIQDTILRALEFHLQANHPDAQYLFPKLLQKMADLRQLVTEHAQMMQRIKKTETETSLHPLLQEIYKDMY
Bile acid receptor (Homo sapiens), sequence (Q96RI1 whole entry, looked up): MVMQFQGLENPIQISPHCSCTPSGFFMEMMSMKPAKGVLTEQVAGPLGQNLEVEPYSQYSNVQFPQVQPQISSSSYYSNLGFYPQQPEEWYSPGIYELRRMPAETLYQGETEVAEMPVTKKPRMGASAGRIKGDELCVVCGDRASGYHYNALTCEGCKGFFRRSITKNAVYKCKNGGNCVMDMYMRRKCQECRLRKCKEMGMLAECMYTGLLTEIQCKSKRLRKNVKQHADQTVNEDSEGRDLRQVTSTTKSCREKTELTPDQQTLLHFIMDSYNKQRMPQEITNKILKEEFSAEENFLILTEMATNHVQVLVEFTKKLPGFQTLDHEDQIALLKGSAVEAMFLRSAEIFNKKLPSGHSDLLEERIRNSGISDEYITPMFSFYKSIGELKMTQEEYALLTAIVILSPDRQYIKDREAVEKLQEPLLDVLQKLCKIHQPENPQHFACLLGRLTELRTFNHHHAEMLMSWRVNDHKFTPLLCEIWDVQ

Nc1ccc(Cl)cc1N
inactive: [1] | [2] | [3] | [5] | [6] | [7] | [8] | [9] | [10] | [11] | [12]
inactive and 43.6 µM (active): [4]

N#CC(Br)Br
inactive: [13] | [1] | [14] | [15] | [2] | [16] | [3] | [4] | [5] | [6] | [7] | [8] | [9] | [10] | [11] | [12]

CCCCN(CCCC)N=O
inactive: [1] | [15] | [2] | [16] | [3] | [4] | [5] | [6] | [7] | [8] | [9] | [10] | [11] | [12]

CCN(CC)N=O
inactive: [17] | [13] | [1] | [14] | [15] | [2] | [16] | [3] | [18] | [19] | [4] | [5] | [6] | [7] | [8] | [9] | [10] | [12]

CCCCCCCCCCCOC(=O)c1ccccc1C(=O)OCCCCCCCCCCC
inactive: [13] | [1] | [14] | [2] | [3] | [18] | [19] | [4] | [5] | [6] | [7] | [8] | [9] | [10] | [11] | [12]

COP(=S)(OC)Oc1cc(Cl)c(Cl)cc1Cl
inactive: [17] | [13] | [1] | [14] | [2] | [3] | [4] | [5] | [6] | [7] | [8] | [9] | [11]

C=CCc1ccc2c(c1)OCO2
inactive: [17] | [1] | [2] | [3] | [18] | [19] | [4] | [5] | [6] | [7] | [8] | [9] | [10] | [12]

C1=Cc2cccc3cccc1c23
inactive: [13] | [1] | [14] | [2] | [3] | [18] | [19] | [4] | [5] | [6] | [7] | [8] | [9] | [10] | [11] | [12]

Brc1ccc(Oc2cc(Br)c(Br)cc2Br)c(Br)c1
inactive: [13] | [1] | [14] | [2] | [16] | [3] | [18] | [19] | [4] | [5] | [6] | [7] | [8] | [9] | [10] | [12]
active: [17] 22 µM

N#Cc1cc(Br)c(O)c(Br)c1
active: [10] 27.3 µM and 37.1 µM
inactive: [17] | [13] | [14] | [15] | [16] | [3] | [4] | [6] | [7] | [8] | [9] | [12]

CCOc1cc(Oc2ccc(C(F)(F)F)cc2Cl)ccc1[N+](=O)[O-]
inactive: [13] | [1] | [15] | [16] | [3] | [4] | [5] | [6] | [7] | [8] | [9] | [11] | [12]

c1nc[nH]n1
inactive: [13] | [1] | [14] | [15] | [2] | [16] | [3] | [18] | [19] | [4] | [5] | [6] | [7] | [8] | [9] | [10] | [11] | [12]

C#CCOS(=O)OC1CCCCC1Oc1ccc(C(C)(C)C)cc1 (configuration not stated)
inactive and 24.5 µM (active): [17]
inactive: [13] | [1] | [14] | [15] | [2] | [16] | [3] | [6] | [7] | [8] | [11]
active: [4] 6.92 µM | [5] 38.9 µM | [9] 30.7 µM and 54.5 µM | [10] 1.94 µM and 3.86 µM

Oc1c(Cl)c(Cl)c(Cl)c(Cl)c1Cl
inactive: [16] | [3] | [18] | [19] | [5] | [6] | [8] | [9] | [12]
active: [10] 54.5 µM

CCN(N=O)C(N)=O
inactive: [13] | [1] | [14] | [15] | [2] | [16] | [3] | [18] | [19] | [4] | [5] | [6] | [7] | [8] | [9] | [10] | [11] | [12]

Cc1ccc(N)c(N)c1
inactive: [17] | [1] | [2] | [3] | [18] | [19] | [4] | [5] | [6] | [7] | [8] | [9] | [10] | [11] | [12]

CCC(C)c1ccc(O)cc1 (configuration not stated)
inactive: [1] | [15] | [2] | [16] | [3] | [4] | [5] | [6] | [7] | [8] | [9] | [10] | [12]
